Rows were chosen to be rich in hits. Some 4.1% of all compounds tested hit in one or more screens of this group.
tim23-1 inh = growth inhibitors of tim23-1 mutant yeast | S. cerevisiae tim23-1 growth, BacTiter-Glo luminescence, 24 h | inhibition, % at 20 µM | actives 1.3% (n = 330,000) | AID 463212;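 active = growth inhibition of the mutant yeast at or above 50%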;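 note: temperature-sensitive mutant grown at 25 °C; plate controls were DMSO-treated mutant yeast for no effect and medium wells lacking yeast for full effect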
TIM10 inh = growth inhibitors of TIM10 yeast strain | inhibition, % at 10 µM | actives 1.4% (n = 330,000) | S. cerevisiae TIM10 strain growth, BacTiter-Glo luminescence, 24 h;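 active = inhibition of 40% or more at the single tested concentration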;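 note: wild-type TIM10 isogenic control strain grown at permissive 25 °C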
NALP1 yeast inh = NALP1 inhibition; S. cerevisiae NALP1/ASC/caspase-1 growth, X-gal OD620, 72 h; inhibition, % at 10 µM; actives 0.61% (n = 280,000); AID 2071; in the data active = inhibition mostly above about 24%, no sharp cut-off; inactive = mostly below about 32%
tim10-1 inh = inhibits growth of tim10-1 mutant yeast. S. cerevisiae tim10-1 ts strain growth, BacTiter-Glo, 24 h. actives 2.2% (n = 330,000). inhibition, % at 20 µM. AID 463190;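 active = inhibition of at least 40%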;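 note: mutant grown at 25 °C; 0% = DMSO wells with yeast and 100% = wells holding no yeast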
NALP3 yeast inh = inhibitors of NALP3 inflammasome in yeast; Yeast reconstituted NLRP3/ASC/caspase-1, beta-gal luminescence, 24 h; inhibition, % at 10 µM; actives 0.39% (n = 330,000); AID 2825;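 active = inhibition of 50% or more; inactive = inhibition below 50%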;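 note: plate controls were induced DMSO wells for no effect and uninduced yeast grown without galactose for full effect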
tim10 confirm = TIM10 yeast growth inhibition, confirmed. shares compounds with TIM10 inh. S. cerevisiae tim10 strain growth, BacTiter-Glo luminescence, 24 h. inhibition, % at 10 µM. actives 63% (n = 4,600). AID 463215;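 active = inhibition of yeast growth at or above a set limit in either of two replicates at 10 µM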;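 note: this counterscreen used the strain with wild-type TIM10; 0% = yeast with DMSO and 100% = medium wells lacking yeast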
An asterisk follows results filed as active; / = not tested or not shown.

SMILES | tim23-1 inh | TIM10 inh | NALP1 yeast inh | tim10-1 inh | NALP3 yeast inh | tim10 confirm
CC(=O)Nc1ccc(C(=O)OCc2ccc(Br)cc2)cc1 | 46 | 41* | 16 | 34 | 29 | 35*
O=C(CCl)Nc1ccc(-c2ccccc2)cc1 | 21 | 8 | -22 | -3 | -8 | /
c1cncc(-c2ccc3ncnc(NCc4cccs4)c3c2)c1 | 22 | 14 | / | 17 | 6 | /
Cc1cc(NC(=O)CCCn2ccc([N+](=O)[O-])n2)n(Cc2ccc(F)cc2)n1 | -5 | 13 | 7 | 25 | -3 | /
COc1ccc(C(=O)Nc2ccc3c(c2)nc2n3CCSC2)cc1 | 35 | 51* | 3 | 11 | 12 | 42*
CC(C)(C)c1ccc(OCC(=O)NNC(=S)NC(=O)c2ccccc2[N+](=O)[O-])c(Br)c1 | 45 | 49* | -3 | 36 | 26 | 44*
O=C(N/N=C/c1ccncc1)c1cc2c(ccc3ccccc32)o1 | 7 | 47* | 19 | -17 | 19 | 34*
CN(CCc1ccccn1)S(=O)(=O)c1ccc(F)cc1 | 10 | -1 | 13 | -1 | 11 | /
COc1ccc(NC(=O)c2ccccc2C)cc1 | 3 | 85* | 20 | -1 | 11 | 10
COCc1cc(C)nc(SCC[N+](C)(C)CC(=O)Nc2cccc(C(F)(F)F)c2)c1C#N | 2 | 9 | -14 | 6 | 5 | /
N#Cc1cccc2c1-c1ccccc1/C2=N/NC(N)=O | 18 | -7 | 6 | -3 | 7 | /
O=[N+]([O-])c1ccc(CP(=O)(c2ccccc2)c2ccccc2)cc1 | 7 | 4 | -1 | 23 | -6 | /
Cc1ccc(NC(=O)COC(=O)c2ccc3c(c2)C(=O)N(CCc2ccccc2)C3=O)c(C)c1 | -27 | 41* | 4 | 1 | -2 | -18
CC(=O)Oc1ccc2ccccc2c1C(NC(=O)Cc1ccccc1)c1ccc(Cl)cc1 (stereo unspecified) | 39 | 40* | -10 | 24 | 17 | 30
Cc1ccc(C)c(-c2cc(C(=O)Nc3nccs3)c3ccccc3n2)c1 | 45 | 47* | 14 | 39 | -18 | 42*
Cc1cc(N2CCN(c3ccccc3)CC2)n2cc(-c3ccccc3)nc2n1 | 45 | 19 | 9 | 34 | 13 | /
C=CCn1c(-c2cc(-c3ccccc3)sc2N)n[nH]c1=S | 4 | 48* | 13 | 16 | 33 | 30
CCOC(=O)Oc1ccc2c(=O)c(Oc3cc(C)cc(C)c3)coc2c1 | 44 | 44* | -10 | 39 | -10 | 29
Cc1cccc2cc(C(c3nnnn3C(C)(C)C)N(Cc3ccco3)CC3CCCO3)c(=O)[nH]c12 (stereo unspecified) | 30 | 31 | -1 | 22 | 2 | /
CCOC(=O)c1sc2ncnc(Nc3cccc(C(=O)O)c3)c2c1C | 14 | 1 | 13 | 5 | 18 | /
Cc1cccc(NC(=O)c2ccc(Cn3cc(C(F)(F)F)ccc3=O)cc2)c1 | 3 | -6 | -1 | 25 | 20 | /
C/C(=N\NC(=O)CNc1cccc2ccccc12)c1ccccc1 | 31 | 42* | -11 | 28 | 15 | 14
CCOC(=O)N/N=C/c1c(C)c(C(=O)c2ccc(F)cc2)n2ccccc12 | 37 | 44* | 11 | 40 | 25 | 32*
COc1ccc(-n2nc3c(c2NC(=O)C2CC(=O)N(c4ccccc4)C2)CS(=O)(=O)C3)cc1 (stereo unspecified) | -4 | 3 | 20 | -11 | 8 | /
Clc1ccc(-c2noc(CSc3nnc(Cc4cccs4)n3-c3ccccc3)n2)cc1 | 34 | 97* | 17 | 31 | 13 | 22
SMILES | tim23-1 inh | TIM10 inh | NALP1 yeast inh | tim10-1 inh | NALP3 yeast inh | tim10 confirm
O=C(/C=C/c1ccc2ccccc2n1)c1cc(Br)ccc1O | 35 | 52* | 18 | 34 | 13 | 31*
COc1ccccc1C1(CC(=O)N2CCCCC2)CCOC(C(C)C)C1 (stereo unspecified) | 34 | 48* | -9 | 35 | 5 | 17
COC(=O)[C@@H]1CCCN1C(=O)CCc1nnc(CCC2CCCCC2)o1 | 16 | 45* | -7 | 22 | 5 | -22
CSCCC(NC(=O)c1ccccc1Cl)C(=O)Nc1ccc(C)c(S(=O)(=O)N2CCOCC2)c1 (stereo unspecified) | 5 | 2 | / | 12 | 10 | /
CCOC(=O)C1=C(C)NC2=C(C(=O)c3ccccc32)C1c1ccc([N+](=O)[O-])o1 (stereo unspecified) | 48 | 49* | 3 | 31 | 22 | 40*
Cc1c(C(=O)NC(=S)Nc2ccccc2N2CCCC2)cccc1[N+](=O)[O-] | 42 | 42* | 11 | 39 | 21 | 32*
CCCCC(=O)NC(=S)Nc1ccccc1N1CCCCC1 | 44 | 44* | 10 | 37 | -21 | -33
CC1(C)C([N+](=O)[O-])C(c2ccc(Cl)cc2)NC(c2ccc(Cl)cc2)C1[N+](=O)[O-] (stereo unspecified) | 30 | 42* | 15 | 37 | -13 | 38*
COc1cccc(/C=N/NC(=O)CSc2ccccc2C)c1O | 39 | 43* | 18 | 8 | -4 | 53*
Fc1ccc(/C=N/n2c(-c3cccs3)n[nH]c2=S)cc1 | 41 | 45* | / | 30 | 21 | 28
CC1CC1C(=O)OCC(=O)Nc1ccc(Cl)cn1 (stereo unspecified) | 9 | 4 | / | 0 | 9 | /
CNc1nc(C)c(C(=O)c2ccc(Cl)cc2)s1 | 14 | 16 | 11 | 11 | 31 | /
COc1cccc(-c2ccc(SCC(=O)c3ccccc3)nn2)c1 | 12 | 42* | -4 | 23 | -59 | 42*
O=C(NCc1ccccc1F)c1cccs1 | 0 | -29 | / | 8 | 16 | /
CCc1ccc(OCC2c3cc(OC)c(OC)cc3CCN2C(=S)NCCOC)cc1 (stereo unspecified) | 10 | 9 | 3 | 12 | 18 | /
O=S(=O)(c1cccc(NC(=S)N2CCN(c3ccccc3F)CC2)c1)C(F)F | 3 | 47* | 13 | 28 | -11 | 36*
CCN1C(=O)c2cccc3c(S(=O)(=O)N(C(=O)c4cccnc4)c4ccc(OC)cc4)ccc1c23 | 46 | -8 | 26 | 5 | 1 | /
CN1CCN(c2ccc(NC(=O)c3ccc(Br)o3)cc2)CC1 | 8 | -5 | 16 | -6 | 5 | /
CCN(CC(=O)Nc1ccccc1OC)C(=O)c1ccc2[nH]c3c(c2c1)CC(C)CC3 (stereo unspecified) | 40 | 27 | / | 17 | 20 | /
COc1ccc(C2=NN(C(=O)CSc3nccn3C)C(c3ccco3)C2)cc1 (stereo unspecified) | 17 | 12 | / | 0 | 17 | /
Cc1ccc2c(c1)/C(=N/N1C(=O)c3ccccc3C1=O)C(=O)N2 | 43 | 8 | 39 | 30 | 3 | /
COc1ccccc1N1CC(C)(C)C(=O)N(C(=O)c2ccc(C)cc2)C1=S | 49 | 43* | 6 | 37 | 28 | 45*
Cc1ccccc1Oc1nc2c(C)cccn2c(=O)c1/C=C(\C#N)C(=O)NC1CCS(=O)(=O)C1 (stereo unspecified) | 17 | 41* | 6 | 18 | 3 | 16
CCOC(=O)c1c(C)n(C)c2ccc(OC)c(NC(=O)CCN3CCC(Cc4ccccc4)CC3)c12 | -9 | -18 | 21 | -10 | 11 | /
COC(=O)CNC(=O)CSc1nc2sc(-c3ccccc3)cc2c(=O)n1-c1ccccc1 | 26 | 45* | / | 29 | -5 | 38*

Source: PubChem BioAssay
